Unmarked numbers belong to inactive results. Records with an inconclusive call do not appear. Activity calls are given as the source filed them. The call rests on the fitted dose curve; in most records, active means well fitted curve in the direction sought with a large enough effect; inconclusive means small, poorly fitted or top-dose-only effect, or another doubt; inactive means no such curve, though single readings can be large; an effect the other way counts as inactive or inconclusive. Where a SMILES comes first, the peptide text is derived from it.

The text below walks through data of PubChem BioAssay (NCATS).

Experiment [1] in a line: Primary fluorescence-based thiol-reactive (MSTI) qHTS assay for identification of artifact compounds. (AID 1845221). Further: nearly all actives have a fitted effect of over 65% in size. Further: potency means the concentration at half of the fitted maximal effect.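 On activity change, negative = thiol reactive: series mostly up to about 54 µM; thiol-reactive compounds lower the probe fluorescence signal.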 Put shortly: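 First, 4 uM MSTI in 2% DMSO/PBS pH 7.4 was dispensed; next, compounds were added; then plates sat 1 h at room temperature without light. Finally, emission at 598 nm was recorded.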
(In qHTS, concentration-response curves come from the screen itself.)

Experiment [2] concerns Nanoluciferase (engineered Oplophorus gracilirostris luciferase). The experiment can be described thus: Primary Nanoluciferase (NLuc) qHTS assay for identification of artifact compounds. (AID 1845222).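 Further: series mostly up to about 54 µM; 0% = DMSO and -100% = no enzyme.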 The gist of the method:
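Compounds are pinned into diluted (1:55) conditioned medium of NLuc-expressing S16 cells and held 15 min at room temperature protected from light. Nano-Glo substrate follows, and luminescence is read 5 min later.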

The nature of experiment [3]: Primary redox qHTS assay for identification of artifact compounds. (AID 1845223).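 Further: 0% = DMSO and 100% = reference compound.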 The gist of the method:
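Redox-cycling detection via DTT (250 uM final) oxidation coupled to Amplex Red (25 uM)/HRP (250 mU/mL) in HBSS. 15 min preincubation plus 30 min after DTT, room temperature. Ex/Em 525/598 nm; 4-parameter Hill fit against DMSO and 10 uM DA3003.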

With `CC(=O)c1c(O)cc2c(c1C)C(=O)CC(O)C2` (centres undefined), in experiment [1], the Potency is 10.6 µM (active). Besides, the Potency entry in experiment [2] and in experiment [3] was “inactive” in each case.

For the compound `CC(C)=CCCC1(C)Oc2cc3c(c4c2C2C(O4)C(C)(O)CCC21)CN(C(CCC(=O)O)C(=O)O)C3=O` (centres undefined), the Potency result in experiment [1], in experiment [2] and in experiment [3] was “inactive” throughout.

In the case of `CC(NCc1ccc(OCc2cccc(F)c2)cc1)C(N)=O` (centres undefined), the Potency result in experiment [1], in experiment [2] and in experiment [3] was “inactive” throughout.

Turning to `CC[C@H](C)/C=C(C)/C=C/C(=O)Cc1cc(O)c(C)c(O)c1C=O`, the Potency in experiment [1] is 14.7 µM (active). For the same compound, the Potency result in experiment [2] and in experiment [3] was “inactive” each time.

Consider `CNc1nc(Nc2cnn([C@H]3CCN(C4COC4)C[C@@H]3F)c2Cl)ncc1C(F)(F)F`, for which the Potency entry in experiment [1], in experiment [2] and in experiment [3] was “inactive” throughout.

For `Cc1ccc(Sc2cncc3sc(C(N)=O)cc23)cc1`, the Potency result in experiment [1], in experiment [2] and in experiment [3] was “inactive” throughout.

Regarding `O=C(/C=C/c1ccc(O)cc1)OCC1=CC2OC(=O)C3=CO[C@@H](O[C@@H]4O[C@H](CO)[C@@H](O)[C@H](O)[C@H]4O)[C@H]1[C@@H]32` (some centres undefined), the Potency result in experiment [1], in experiment [2] and in experiment [3] was “inactive” throughout.

In the case of `COC1=CC(=O)O[C@@H](CCc2ccccc2)[C@@H]1O`, the Potency entry in experiment [1], in experiment [2] and in experiment [3] was “inactive” each time.

With `CCNC(=O)[C@H]1O[C@H](n2cnc3c(NCC(c4ccccc4)c4ccccc4)nc(C(=O)NCCNC(=O)NC4CCN(c5ccccn5)CC4)nc32)[C@H](O)[C@@H]1O`, the Potency result in experiment [1], in experiment [2] and in experiment [3] was “inactive” throughout.

Consider `COc1cc(C2Oc3c(OC)cc(CCCO[C@@H]4O[C@H](CO)[C@@H](O)[C@H](O)[C@H]4O)cc3C2CO)ccc1O` (some centres undefined), for which the Potency in experiment [1] was 13 µM (active). For the same compound, the Potency entry in experiment [2] and in experiment [3] was “inactive” each time.

As to `CC1(CO)CC[C@]2(C(=O)O[C@@H]3O[C@H](CO)[C@@H](O)[C@H](O)[C@H]3O)CC[C@]3(C)C(=CCC4[C@@]5(C)C[C@H](O)[C@H](O[C@@H]6OC[C@@H](O)[C@H](O)[C@H]6O)[C@@](C)(CO)C5CC[C@]43C)C2C1` (some centres undefined), the activity change, negative = thiol reactive in experiment [1] was 76.2% [at 11.5 µM]. In experiment [2], the activity, negative = inhibition was 0% [at 11.6 µM]. For the same compound, in experiment [3], the redox activity (% of DA3003) was 6.69% [at 11.5 µM].

In the case of `CC1NC(=O)CNC(=O)C(C(C)C)NC(=O)C2CCCN2C(=O)C(C(C)C)NC(=O)C(Cc2c[nH]c3ccccc23)NC1=O` (centres undefined) (cyclo(GAWVPV); configuration not given here), the Potency entry in experiment [1], in experiment [2] and in experiment [3] was “inactive” each time.

In the case of `CC(C)[C@H]1CCC(CO)=C[C@@H]1/C=C(\CO)C(=O)O`, the Potency result in experiment [1], in experiment [2] and in experiment [3] was “inactive” throughout.
